According to publication PMC5540273 (PLoS ONE, 2017):

Key:
Conditions in all cases: concentration: 1 μM, replicates: in singlicate; n = 1
MLK1 = system: T1, MLK1
T1 construct: gene MAP3K9

MLK2 = system: MLK2
MLK3 = system: MLK3
MRCKA = system: MRCKA
MRCKB = system: T2, MRCKB
T2 construct: gene CDC42BPB

MST1R = system: MST1R
MST1 = system: T3, MST1
T3 construct: gene STK4

MST2 = system: T4, MST2
T4 construct: gene STK3

MST3 = system: T5, MST3
T5 construct: gene STK24

MST4 = system: MST4
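Also: KINOMEscan kinase panel screen.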

Row | SMILES | %Inh (MLK1) [%] | %Inh (MLK2) [%] | %Inh (MLK3) [%] | %Inh (MRCKA) [%] | %Inh (MRCKB) [%] | %Inh (MST1R) [%] | %Inh (MST1) [%] | %Inh (MST2) [%] | %Inh (MST3) [%] | %Inh (MST4) [%]
1 | COc1cc(Nc2nccc(-c3c(-c4cccc(NC(=O)c5c(F)cccc5F)c4)nn4ccccc34)n2)cc(OC)c1OC [GSK323521] | 28 | 56 | 17 | 0 | 0 | 6 | 92.1 | 39 | 33 | 33
2 | COc1cccc(NC(=O)NC2CCN(c3ccnc(Nc4cc(OC)c(OC)c(OC)c4)n3)C2)c1 (centres unmarked) [GSK1379763] | 48 | 0 | 38 | 11 | 60 | 31 | 0 | 3 | 0 | 0
3 | Nc1ncc(-c2cccnc2)c2scc(-c3ccc4c(c3)CCN4C(=O)Cc3ccccc3)c12 [GSK683281] | 10 | 11 | 7 | 23 | 79 | 78 | 95.8 | 36 | 8 | 13
4 | COc1cc(Nc2nccc(-c3c(-c4cccc(NC(=O)c5c(F)cccc5F)c4)nn4ncccc34)n2)cc(OC)c1OC [GSK327238] | 9 | 39 | 50 | 100 | 98.9 | 79 | 96.6 | 92.1 | 64 | 42
5 | COc1cc2c(cc1OCCN1CCNCC1)ncc1c3ccc(C#N)cc3[nH]c21 | 0 | 0 | 0 | 6 | 0 | 9 | 0 | 60 | 12 | 28
6 | CN(c1ccc(NC(=O)Nc2cc(C(F)(F)F)ccc2F)cc1)c1ccnc(Nc2ccc(S(N)(=O)=O)cc2)n1 [GW809893] | 75 | 34 | 66 | 0 | 0 | 99.7 | 80 | 2 | 29 | 28
7 | Cc1cccc(Nc2nc(N[C@H]3CCNC3)ncc2C(N)=O)c1.Cl [GSK2197149] | 92.9 | 4 | 86 | 0 | 0 | 0 | 43 | 0 | 31 | 36
8 | Cl.Cl.NCC(C(=O)Nc1cc(Br)c(-c2ccnc3[nH]ccc23)s1)c1ccccc1 (centres unmarked) [GSK1269851] | 0 | 18 | 11 | 0 | 25 | 47 | 0 | 7 | 0 | 11
9 | Nc1n[nH]c2cnc(-c3ccccc3)cc12 [SB-642124] | 0 | 0 | 0 | 16 | 3 | 37 | 4 | 8 | 0 | 5
10 | Nc1ncnc2c1nc(-c1ccccc1)n2-c1ccccc1 [SKF-97293] | 16 | 2 | 0 | 0 | 0 | 18 | 21 | 20 | 0 | 24
11 | O=C(NC1CCN(c2ccnc(Nc3ccc(F)cc3)n2)C1)c1cc2ccccc2s1 (centres unmarked) [GSK1379716] | 0 | 0 | 29 | 10 | 5 | 34 | 9 | 0 | 0 | 0
12 | Cc1ccc(S(=O)(=O)Nc2ccc(Nc3nccc(Nc4cccc5[nH]ncc45)n3)cc2)cc1 [GSK581271] | 0 | 0 | 0 | 7 | 0 | 35 | 46 | 0 | 11 | 0
13 | O=C(Nc1cccc(Oc2ccc3nc(NC(=O)C4CC4)cn3n2)c1)c1ccccc1C(F)(F)F | 6 | 4 | 0 | 24 | 0 | 23 | 10 | 18 | 0 | 0
14 | Cc1ccc(F)c(C(=O)Nc2cccc(-c3nn4ccccc4c3-c3ccnc(Nc4cccc(F)c4)n3)c2)c1F [GSK361061] | 14 | 42 | 31 | 22 | 24 | 34 | 34 | 0 | 2 | 15
15 | COc1cc(Nc2nccc(N3CCC(NC(=O)Nc4cccc(C(C)=O)c4)C3)n2)cc(OC)c1OC (centres unmarked) [GSK1379753] | 48 | 0 | 45 | 18 | 0 | 36 | 89 | 31 | 2 | 0
16 | O=C(Nc1n[nH]c2cc(-c3ccoc3)ccc12)C1CC1 [SB-738481] | 0 | 0 | 6 | 1 | 0 | 0 | 0 | 25 | 0 | 0
17 | Cc1ccc(C)c(NC(=O)NC2CCN(c3ccnc(Nc4ccc(F)cc4)n3)C2)c1 (centres unmarked) [GSK1379720] | 0 | 0 | 0 | 11 | 6 | 38 | 0 | 0 | 0 | 0
18 | Nc1ncc(-c2ccc3nccc(-c4ccncc4)c3c2)cc1S(=O)(=O)N1CCOCC1 [GSK1627798] | 6 | 0 | 0 | 0 | 0 | 11 | 7 | 0 | 4 | 0
19 | COc1cccc(-c2ccc3c(NC(=O)C4CC4)n[nH]c3n2)c1 [SB-710903] | 19 | 0 | 0 | 21 | 0 | 29 | 3 | 0 | 0 | 0
20 | O=C(O)C(F)(F)F.O=C(O)C(F)(F)F.O=c1[nH]ccc2nc(N[C@@H]3CCCNC3)nc(Nc3ccc(S(=O)(=O)N4CCOCC4)cc3)c12 [GSK2177277] | 96.4 | 83 | 98.4 | 35 | 80 | 57 | 99.3 | 41 | 97.5 | 98.9
21 | COc1ccc(CNC(=O)NC2CCN(c3ccnc(Nc4ccc(F)cc4)n3)CC2)cc1 [GSK1379788] | 0 | 0 | 0 | 19 | 0 | 35 | 3 | 0 | 0 | 0
22 | CCc1ccc(-c2ccc3c(c2)-c2c(cnn2C)S(=O)(=O)N3C)cc1 | 7 | 0 | 0 | 0 | 0 | 31 | 0 | 0 | 0 | 0
23 | CN(C)Cc1ccc(-c2ccc3c(Nc4ccc(Oc5ccccn5)cc4)ccnc3c2)o1 [GW567148] | 0 | 0 | 1 | 0 | 0 | 41 | 14 | 0 | 0 | 0
